Only some compounds are listed: those with a hit (about 3.5% of all), similar ones and a draw of the others.
TEAD-YAP inh – TEAD-YAP interaction inhibition, primary screen, TEAD-YAP interaction inhibitor project, luminescence, HEK-TIYL cells; inhibition, % at 9.12 µM; TEAD-Gal4/YAP UAS-luciferase luminescence; AID 1259422, 2018; 640,000 tested, 1.4% active; in the data active = inhibition above about 32%;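 also: 0% = median of test compound wells and 100% = reference inhibitor wells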
FBW7 activator – FBW7 E3 ligase activators, primary screen, biochemical, AlphaScreen, human; F-box/WD repeat-containing protein 7 (Homo sapiens), Q969H0; 650,000 tested, 0.13% active; normalized activity (activation), % at 26.1 µM; AlphaScreen FBW7–phospho-cyclin E peptide binding, activator screen; in the data active = normalized activity above about 1.9%;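 also: purified mutant Fbw7 with reduced substrate affinity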
Target sequence (Q969H0 whole entry, looked up): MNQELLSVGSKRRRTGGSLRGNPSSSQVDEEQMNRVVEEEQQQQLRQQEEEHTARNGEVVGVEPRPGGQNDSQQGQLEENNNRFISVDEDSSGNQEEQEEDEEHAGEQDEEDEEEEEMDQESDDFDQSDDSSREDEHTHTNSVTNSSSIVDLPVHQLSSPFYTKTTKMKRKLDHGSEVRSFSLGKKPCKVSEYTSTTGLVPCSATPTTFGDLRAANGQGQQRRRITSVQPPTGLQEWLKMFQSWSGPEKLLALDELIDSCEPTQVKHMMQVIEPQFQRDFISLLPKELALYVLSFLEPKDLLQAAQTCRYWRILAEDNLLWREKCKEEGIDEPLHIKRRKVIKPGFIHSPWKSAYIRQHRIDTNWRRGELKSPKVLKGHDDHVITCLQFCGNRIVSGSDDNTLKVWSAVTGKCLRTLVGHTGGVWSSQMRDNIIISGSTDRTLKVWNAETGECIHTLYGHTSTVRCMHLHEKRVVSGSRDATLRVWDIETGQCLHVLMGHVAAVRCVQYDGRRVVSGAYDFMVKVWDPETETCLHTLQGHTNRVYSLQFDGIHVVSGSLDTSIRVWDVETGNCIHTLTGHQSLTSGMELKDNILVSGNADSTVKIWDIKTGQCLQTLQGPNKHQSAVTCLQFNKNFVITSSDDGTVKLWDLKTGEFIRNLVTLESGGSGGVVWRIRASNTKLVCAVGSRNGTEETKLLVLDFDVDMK
GPR151 ag – activators of human GPR151, primary screen, cell-based, PathHunter beta-arrestin, luminescence; AID 1508602, 2020; PathHunter beta-arrestin GPR151 cells; activation, % at 11.2 µM; 650,000 tested, 1% active; G-protein coupled receptor 151 (Homo sapiens), Q8TDV0; in the data active = activation above about 4.9%;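 also: 0% = median of compound wells and 100% = cells with positive control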
MITF primary – MITF inhibitors, primary screen, biochemical, AlphaScreen, human | AID 1259374, 2018 | 650,000 tested, 0.91% active | Microphthalmia-associated transcription factor (Homo sapiens), O75030 | AlphaScreen MITF homodimerization, bead proximity signal | inhibition, % at 2.6 µM; in the data active = inhibition above about 50%;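 also: 0% = vehicle wells with protein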
* = called active by the depositor; ! = repeats disagree.

SMILES	TEAD-YAP inh	FBW7 activator	GPR151 ag	MITF primary
COc1cc(CNc2ccc3c(c2)CCN3C(C)=O)cc(OC)c1OC	67*	0	0	1
C/C(=N/NC(=O)c1cc(-c2ccc3c4c(cccc24)CC3)n[nH]1)c1ccncc1	-44	0	0	-7
COc1ccccc1C1CC(c2ccc(C(C)C)cc2)Nc2nnnn21 (stereo not drawn)	-4	0	-1	3
CCCOCCOC(=O)c1[nH]c2c(c1C)C(=O)CC(c1ccc(OC)c(OC)c1)C2 (stereo not drawn)	7	0	0	-5
CC(=O)Nc1ccc2nc(SCC(=O)NCc3ccccc3)sc2c1	38*	0	-2	19
COc1cccc(NC(=O)c2c(C)nc3ccccn23)c1	-36	0	-1	-4
O=C(COn1nnc2ccc([N+](=O)[O-])cc21)N1c2ccccc2Sc2ccccc21	10	0	0	2
CC(C)CCN1C(=O)c2cccc3c(N)ccc(c23)C1=O	-62	2.1*	0	5
COc1ccccc1NC(=O)NCCCNc1nc2cc3c(cc2cc1C#N)OCO3	65*	0	0	-6
Oc1ccc(CCNc2nc(NCc3cccnc3)nc3c2ncn3-c2ccccc2)cc1	54*	0	-2	10
CC(=O)c1cccc(NC(=O)c2ccc(N3CC4CC(C3)c3cccc(=O)n3C4)c(NC(=O)c3cc4ccccc4oc3=O)c2)c1 (stereo not drawn)	2	0	1	-16
O=c1c(-c2ccc(Cl)cc2)c(N2CCN(c3ccccc3)CC2)c1=O	60*	0	3	1
COc1ccc2c(c1)c1c3n2CCN(Cc2ccccc2)C3=[N+](C)CC1	42*	0	3	1
CC(=O)Nc1ccnn1C1CCN(Cc2cccc(Oc3ccccc3)c2)CC1	-5	0	0	-17
N/C(CC(=O)Nc1cccc(C(F)(F)F)c1)=N\O	0	0	1	7
CC(C)CS(=O)(=O)C1=NSC2=NC(=O)/C(=C\c3ccc(Br)o3)C(=N)N21	5	0	-1	77*
COCCOC(=O)c1c(C)oc2cc(C)c(NS(=O)(=O)c3cccs3)cc12	21	0	3	11
CC(=O)NC(c1ccccc1Cl)c1ccc2cccnc2c1O (stereo not drawn)	90*	-2	1	37
C=CCOc1ccc(C(=O)N2CCc3c(nc(N4CC(C)OC(C)C4)[nH]c3=O)C2)cc1 (stereo not drawn)	-3	7.4*	0	-1
CCOC(=O)c1c(NC(=O)COc2ccc(Cl)cc2C)sc2c1CCN(C(C)=O)C2	-1	0	-2	-6
COc1ccc2c(c1)CCCN2C(=O)c1cc(OC)c(OC)c(OC)c1	45*	0	2	14
COc1ccc(S(=O)(=O)N2CC(C(=O)O)Oc3ccccc32)cc1 (stereo not drawn)	1	0	4	-10
Cc1cc(C(=O)Nc2cccc(O)c2)ccc1[N+](=O)[O-]	-36	0	-1	15
CC1Sc2ccc(C#N)cc2N(Cc2ccc3ccccc3n2)C1=O (stereo not drawn)	-11	0	1	17
Cc1ccc(NS(=O)(=O)c2ccc(F)cc2)cc1C	-13	0	-1	-3
SMILES	TEAD-YAP inh	FBW7 activator	GPR151 ag	MITF primary
c1ccc(CCn2nnnc2CN2CCN(c3ccccc3)CC2)cc1	2	0	0	5
Cc1ccc(NC(=O)C(=O)NCC2CCCN2S(=O)(=O)c2ccc(C)cc2)cc1 (stereo not drawn)	4	1	-1	8
COc1ccc(C(=O)Nc2cccc(OC(=O)c3ccc(C)c(S(=O)(=O)N4CCOCC4)c3)c2)cc1	66*	0	-3	-8
COc1ccc(Nc2nc(C)cc(NCc3cccc(C(F)(F)F)c3)n2)cc1	38*	0	0	6
Cc1ccc2[nH]c(=O)c(CN(CCO)S(=O)(=O)c3cccc4nsnc34)cc2c1	48*	0	2	11
O=C(N/N=C/C=C/c1ccc([N+](=O)[O-])o1)c1cccc(O)c1	7	0	0	22
COc1cc2c(-c3ccccc3Cl)nc3c(c(C)nn3-c3ccccc3)c2cc1OC	40*	0	0	14
COc1ccc(CCNCc2ccc(-n3ccnc3)cc2)cc1	-1	0	-1	36
CCOc1ccc(NC(=O)c2c(NC(=O)CC)sc3c2CCC(C(C)(C)C)C3)cc1 (stereo not drawn)	6	0	0	12
CS(=O)(=O)Nc1ccc(-c2ccnc(Nc3cccc(S(N)(=O)=O)c3)n2)cc1	2	0	0	6
CCC1CCC(c2ccc(C3=N/C(=C\c4c(OC)ccc5ccccc45)C(=O)O3)cc2)CC1 (stereo not drawn)	12	0	0	-10
Cc1nn(C)c(C)c1-c1nc(NCCc2ccc(O)cc2)c2ncn(-c3ccsc3)c2n1	56*	0	2	20
CCOC(=O)c1c(C)oc2ccc(NS(=O)(=O)c3ccc(OC)cc3)cc12	42*	0	4	4
COc1cc(OC)c(C(=O)OCC(=O)c2ccccc2F)cc1OC	8	0	-1	3
COc1ccc(N2CCN(c3ncnc4c3cnn4CCNC(=O)c3cccs3)CC2)cc1	37*	0	1	-7
C[Si](C)(C)c1nnn(-c2ccc(Nc3nccc(-c4cccc(NS(C)(=O)=O)c4)n3)cc2)c1N1CCOCC1	33*	0	0	7
C[C@@H]1O[C@@H](OC[C@H]2O[C@@H](Oc3c(-c4ccc(O)c(O)c4)oc4cc(O)cc(O)c4c3=O)[C@H](O)[C@@H](O)[C@@H]2O)[C@H](O)[C@H](O)[C@H]1O	3	0	-1	83*
c1ccc(-c2cn3c(ccc4ccccc43)n2)cc1	85*	0	-5	3
CC1=CCC2(C(=O)OC(C)(C)OC2=O)C(c2ccc([N+](=O)[O-])cc2)C1 (stereo not drawn)	4	0	1	2
Cc1nc(SCC(=O)Nc2cc(C)on2)c2c(-c3cccs3)csc2n1	1	0	1	6
Cc1cccn2c(CNCCCn3ccc4ccccc43)c(C(=O)N3CCOCC3)nc12	8	0	0	-8
COc1ccccc1CNC(=O)CNC(=S)N(Cc1ccc(F)cc1)C1CCCCC1	3	0	-2	1
CN1C(=O)/C(=C/c2ccc(O)c(I)c2)NC1=S	9	0	-2	2
O=c1[nH]c(N/N=C/c2ccc(O)cc2O)nnc1Cc1ccccc1	8	0	-1	104*
C=CC(=O)Nc1ccc(Br)cc1	36*	0	-1	6
Cc1ccc(N=C(NOCc2ccccc2[N+](=O)[O-])c2nonc2N)cc1	4	1	-1	5
CC(=O)c1ccc(N2CCN(C(=O)Nc3ccc(C)cc3)CC2)cc1	0	1	2	6
CCN(CC)C(=O)Cn1cnc2sc(C(=O)Nc3cc(OC)ccc3OC)c(C)c2c1=O	0	0	0	3
CCC1CCCCN1S(=O)(=O)c1ccc2cc(OC)ccc2c1 (stereo not drawn)	-2	0	1	10
